# According to PubChem BioAssay:
# Active and inactive are the calls of the source. Unless noted, the rule behind the calls is not given here.
# How the values were obtained:
# [1] = resazurin metabolic signal in HepG2 cells – cell-based, resazurin fluorescence, 24 h, PK04 Diversity Set, profiling panel (AID 1172); conditions: HepG2 viability, higher = more signal; note: test concentration not given here
# [2] = budding yeast growth changes without added modifier – OD600, strain BY4716, 24 h, basal condition, primary screen (AID 1173); conditions: S. cerevisiae BY4716 growth, OD600, 24 h; higher = more signal, called active from +8 up or from −8 down
# [3] = viability profiling in MM1S myeloma cells – cell-based, resazurin fluorescence, basal, 24 h, PK04 Diversity Set, profiling panel (AID 1174); conditions: higher = more signal, called active from +8 up or from −8 down;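 note: MM1S multiple myeloma cell line; test concentration not given here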
# [4] = target: Dihydroorotate dehydrogenase (quinone), mitochondrial (Plasmodium falciparum (isolate 3D7)) (UniProt Q08210); test: inhibition of P. falciparum DHODH – biochemical, C-terminal His tag, absorbance 600 nm, primary screen (AID 1175); conditions: PfDHODH enzyme, DCIP absorbance 600 nm; higher = more signal, called active from +8 up or from −8 down;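 note: recombinant parasite enzyme with a five histidine tag at its C terminus; test concentration not given here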
# [5] = inhibition of PAO1 biofilm formation – strain PAO1, LB-PBS medium, absorbance 600 nm, primary screen (AID 1176); note: test concentration not given here; conditions: P. aeruginosa PAO1 growth/biofilm, A600, 12 h; higher = more signal
# [6] = growth modulation of vineyard yeast isolate – strain RM11-1a, OD600, basal, 24 h, primary screen (AID 1177);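 note: cultures grown under basal conditions with no added stressor; test concentration not given here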; conditions: S. cerevisiae RM11-1a growth, OD600, 24 h; higher = more signal, called active from +8 up or from −8 down
# [7] = growth of efflux-deficient E. coli DRC39 – strain DRC39, OD650, 24 h, E. coli filamentation inducers, primary screen (AID 1178);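 note: growth measured as culture turbidity by optical density at 650 nm; test concentration not given here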; conditions: E. coli DRC39 acrAB, higher = more signal, called active from +8 up or from −8 down
# [8] = growth of efflux-deficient E. coli DRC39 – strain DRC39, OD650, 48 h, E. coli filamentation inducers, primary screen (AID 1179);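 note: screen aims at cell division blockers that make cells filament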; conditions: E. coli DRC39 delta-acrAB growth, higher = more signal, called active from +8 up or from −8 down
# [9] = viability profiling in RPMI8226 myeloma cells – cell-based, resazurin fluorescence, basal, 24 h, PK04 Diversity Set, profiling panel (AID 1180); conditions: higher = more signal;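 note: RPMI8826 multiple myeloma cell line at 5000 cells per well; test concentration not given here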
# [10] = target: E3 ubiquitin-protein ligase XIAP (Homo sapiens) (UniProt P98170); test: small molecules binding XIAP protein – biophysical, small-molecule microarray, fluorescence 635 nm, primary screen (AID 1181); conditions: higher = more signal;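 note: score merges 667 nm emission and signal to noise over triplicate slides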
# Chain of E3 ubiquitin-protein ligase XIAP (Homo sapiens) (P98170 whole entry, looked up): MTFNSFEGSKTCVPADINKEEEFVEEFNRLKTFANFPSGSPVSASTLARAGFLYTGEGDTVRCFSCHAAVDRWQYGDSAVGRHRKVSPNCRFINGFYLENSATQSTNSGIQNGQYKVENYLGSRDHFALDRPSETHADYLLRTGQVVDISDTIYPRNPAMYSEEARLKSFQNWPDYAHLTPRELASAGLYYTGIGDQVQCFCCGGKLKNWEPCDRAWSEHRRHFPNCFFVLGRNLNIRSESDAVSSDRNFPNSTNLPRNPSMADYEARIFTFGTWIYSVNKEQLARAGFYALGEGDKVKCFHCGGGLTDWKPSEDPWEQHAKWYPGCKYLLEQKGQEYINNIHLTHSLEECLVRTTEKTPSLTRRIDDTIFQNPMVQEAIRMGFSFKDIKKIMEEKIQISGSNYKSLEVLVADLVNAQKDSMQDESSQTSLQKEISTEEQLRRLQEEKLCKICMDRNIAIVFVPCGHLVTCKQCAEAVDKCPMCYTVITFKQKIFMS
# Chain of Dihydroorotate dehydrogenase (quinone), mitochondrial (Plasmodium falciparum (isolate 3D7)) (Q08210 whole entry, looked up): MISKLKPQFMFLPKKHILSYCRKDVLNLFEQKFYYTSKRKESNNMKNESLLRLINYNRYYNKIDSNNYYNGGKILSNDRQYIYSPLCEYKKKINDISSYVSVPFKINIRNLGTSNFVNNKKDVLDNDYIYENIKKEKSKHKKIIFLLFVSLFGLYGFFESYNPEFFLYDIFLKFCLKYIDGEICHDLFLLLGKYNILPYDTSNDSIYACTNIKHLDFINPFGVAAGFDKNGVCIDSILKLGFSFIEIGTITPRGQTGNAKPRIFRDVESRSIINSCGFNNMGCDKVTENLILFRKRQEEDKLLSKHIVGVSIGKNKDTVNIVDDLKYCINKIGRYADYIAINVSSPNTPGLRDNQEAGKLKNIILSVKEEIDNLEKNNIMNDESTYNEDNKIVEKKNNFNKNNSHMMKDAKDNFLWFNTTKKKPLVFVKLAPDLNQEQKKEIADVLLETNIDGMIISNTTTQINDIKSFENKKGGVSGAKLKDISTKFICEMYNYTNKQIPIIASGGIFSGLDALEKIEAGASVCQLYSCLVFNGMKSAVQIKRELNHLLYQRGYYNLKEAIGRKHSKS
Compound,z-score [1],z-score [2],z-score [3],composite z-score [4],z-score [5],z-score [6],z-score [7],z-score [8],z-score [9],composite z-score [10]
COC(=O)CC=C[C@@H](C)[C@@H](C=NOCC[C@@H]1C=C[C@H](OC(C)=O)[C@@H](COC(C)=O)O1)OC,-0.269,0.557 (inactive),-0.104 (inactive),0.558 (inactive),-0.242 (inactive),0.47 (inactive),0.157 (inactive),0.138 (inactive),-0.325,0.0506
C[C@@H]1CC[C@H]2C(=O)O[C@@H](COc3ccc(C(C)(C)C)cc3)CN2[C@@H]1c1ccc(Br)cc1,0.937,-0.752 (inactive),0.23 (inactive),-0.184 (inactive),-0.291 (inactive),-0.176 (inactive),0.095 (inactive),0.408 (inactive),1.06,0.072
C#CCCCON=C1[C@H]2CCn3c(=O)n(C)c(=O)n3[C@H]2[C@H](O)[C@@H]2O[C@H]12,-1.33,-0.492 (inactive),-1.59 (inactive),-0.511 (inactive),-0.568 (inactive),0.956 (inactive),0.0518 (inactive),0.385 (inactive),-1.93,-0.391
C[n+]1ccc(-c2ccc(CO)cc2)cc1,-0.557,0.11 (inactive),-0.404 (inactive),-10 (active),-0.407 (inactive),-0.142 (inactive),0.207 (inactive),-0.0742 (inactive),-0.674,0.433
CCOC(=O)[C@H](CC(C)C)NC(=O)CCC1CC(OC(=O)NCCc2ccc(F)cc2)CC2(CCCC(COC(=O)NCCOc3ccccc3)O2)O1 (stereo not given in full),-0.972,0.0544 (inactive),0.2 (inactive),0.95 (inactive),-0.883 (inactive),0.446 (inactive),-0.183 (inactive),0.168 (inactive),0.161,-0.214
CCOC(=O)[C@H](CC(C)C)NC(=O)CCC1CC(OC(=O)NCc2cccc3ccccc23)CC2(CCCC(COC(=O)NCCOc3ccccc3)O2)O1 (stereo not given in full),0.329,-0.895 (inactive),0.572 (inactive),-0.785 (inactive),-0.127 (inactive),-0.879 (inactive),0.0446 (inactive),0.253 (inactive),1.57,-0.142
C[C@@H](c1ccccc1)N1C(=O)[C@H]2[C@H]3[C@H](O)[C@H](O)CC(=O)[C@H]3CC[C@H]2C1=O,-0.137,-0.491 (inactive),0.162 (inactive),-0.736 (inactive),0.128 (inactive),-0.218 (inactive),0.366 (inactive),0.53 (inactive),0.033,0.0641
O=C1[C@H]2[C@H]3[C@H](O)[C@H](O)CC(=NOCc4ccccc4)[C@H]3CC[C@H]2C(=O)N1Cc1ccc2c(c1)OCO2,0.616,-0.0033 (inactive),0.13 (inactive),-0.51 (inactive),-0.695 (inactive),0.0065 (inactive),0.698 (inactive),-1.38 (inactive),0.129,-0.0663
CCCNC(=O)OC[C@H]1O[C@H](CCON=C(C)CCN2CCCc3nc(C)c(C)cc32)C=C[C@@H]1Oc1ccc(OC)cc1,0.691,0.766 (inactive),-0.291 (inactive),0.0151 (inactive),0.9 (inactive),-0.295 (inactive),0.908 (inactive),0.557 (inactive),1.46,0.284
CCOC(=O)[C@H](Cc1ccccc1)NC(=O)CCC1CC(OC(=O)NCc2cccc3ccccc23)CC2(CCCC(COC(=O)NCc3ccccc3)O2)O1 (stereo not given in full),0.466,-2.55 (inactive),1.12 (inactive),-2.79 (inactive),0.709 (inactive),-2.62 (inactive),-0.964 (inactive),-1.23 (inactive),1.03,0.171
O=C1[C@H]2[C@H]3[C@H](O)[C@H](O)CC(=NOC[C@@H](O)COCc4ccco4)[C@@H]3CC[C@H]2C(=O)N1C[C@@H]1CCCO1,0.188,0.408 (inactive),0.59 (inactive),0.121 (inactive),-0.662 (inactive),1.1 (inactive),0.93 (inactive),1.14 (inactive),-0.256,0.137
CC(CCN1CCCc2nc(C)c(C)cc21)=NOC(C)CN1CCCCc2nc(C)c(C)cc21 (stereo not given),-0.0007,1.38 (inactive),-0.221 (inactive),0.131 (inactive),1.3 (inactive),1.02 (inactive),0.315 (inactive),-0.554 (inactive),0.347,0.593
CC(C)CON=C1C[C@@H](O)[C@@H](O)[C@@H]2[C@@H]3C(=O)N(Cc4ccc5c(c4)OCO5)C(=O)[C@@H]3CC[C@H]12,0.259,0.151 (inactive),-0.146 (inactive),0.834 (inactive),-0.626 (inactive),0.812 (inactive),0.0036 (inactive),-0.0961 (inactive),-0.0651,-0.184
O=C1C[C@@H](O)[C@@H](O)[C@@H]2[C@@H]3C(=O)N(Cc4ccccc4)C(=O)[C@@H]3CC[C@@H]12,0.568,0.178 (inactive),0.144 (inactive),0.378 (inactive),-0.425 (inactive),0.0564 (inactive),-0.7 (inactive),-0.564 (inactive),0.112,0.126
CC[C@@H](c1ccccc1)n1c(=O)n2n(c1=O)[C@H]1[C@H](O)[C@@H]3O[C@@H]3C(=O)[C@H]1CC2,-0.797,-1.57 (inactive),-2.15 (inactive),0.807 (inactive),-0.626 (inactive),-0.552 (inactive),0.285 (inactive),0.216 (inactive),-2.04,0.0641
COc1ccc(COC(=O)NN=C2C[C@@H](O)[C@@H](O)[C@@H]3[C@@H]4C(=O)N(C5CCCCC5)C(=O)[C@@H]4CC[C@H]23)cc1,-0.689,1.07 (inactive),-1.15 (inactive),0.608 (inactive),1 (inactive),0.335 (inactive),-0.189 (inactive),-0.582 (inactive),-0.363,-0.267
COC(=O)CC=C[C@@H](C)[C@@H](C=NOC[C@H]1O[C@H](c2ccccc2)C=C[C@@H]1Oc1ccc(OC)cc1)OC,0.167,0.805 (inactive),0.0784 (inactive),0.388 (inactive),0.335 (inactive),0.065 (inactive),0.0177 (inactive),-0.0331 (inactive),0.264,0.127
CCOC(=O)NN=C1C[C@@H](O)[C@@H](O)[C@@H]2[C@@H]3C(=O)N(c4ccc(F)cc4F)C(=O)[C@@H]3CC[C@@H]12,1.06,0.559 (inactive),0.514 (inactive),-0.0225 (inactive),0.118 (inactive),0.916 (inactive),0.239 (inactive),-0.559 (inactive),0.562,-0.0663
C[C@@H](c1ccccc1)N1C(=O)[C@H]2[C@H]3[C@H](O)[C@H](O)CC(=NO[C@@H]4O[C@H](CO)[C@@H](O)[C@H](O)[C@H]4O)[C@@H]3CC[C@H]2C1=O,-0.416,0.0492 (inactive),-0.671 (inactive),-0.337 (inactive),0.14 (inactive),-0.294 (inactive),-0.403 (inactive),0.334 (inactive),-0.361,-0.254
CCN1C(=O)[C@H]2[C@H]3[C@H](O)[C@H](O)CC(=O)[C@@H]3CC[C@H]2C1=O,-0.309,-0.553 (inactive),-0.399 (inactive),-0.308 (inactive),-0.72 (inactive),-0.162 (inactive),-0.307 (inactive),-0.164 (inactive),-0.752,0.112
CCc1cc2c(nc1CC)CCN(CCC(C)=NO[C@H](C)c1cn([C@@H]3COC[C@H]3O)nn1)C2,-0.51,0.485 (inactive),-1.4 (inactive),-0.0125 (inactive),-0.643 (inactive),0.431 (inactive),0.415 (inactive),0.741 (inactive),-0.828,0.0368
CO[C@H]1COC(=O)[C@H](C)NC(=O)[C@@H](C)COC(=O)[C@H]2CCCN2C(=O)CC=C[C@H]1C,-0.384,-0.739 (inactive),0.0177 (inactive),-2.21 (inactive),-0.655 (inactive),-0.382 (inactive),0.491 (inactive),0.206 (inactive),-0.65,-0.354
CCOC(=O)[C@H](Cc1ccccc1)NC(=O)CCC1CC(OC(=O)NCCc2ccc(F)cc2)CC2(CCCC(COC(=O)NCC3CCCCC3)O2)O1 (stereo not given in full),0.211,-0.362 (inactive),0.368 (inactive),-0.189 (inactive),0.781 (inactive),0.869 (inactive),0.828 (inactive),1.21 (inactive),0.772,-0.0009
COC(=O)CC=C[C@@H](C)[C@@H](C=NO[C@H](C)c1cn([C@H](CO)Cc2ccccc2)nn1)OC,0.167,-0.285 (inactive),-0.242 (inactive),-0.184 (inactive),0.368 (inactive),-0.212 (inactive),0.0343 (inactive),-0.265 (inactive),0.261,-0.142
COC(=O)CC=C[C@H](C)[C@@H](OCc1cccc(Br)c1)[C@@H](C)[C@H](OC)C1CCCCC1,-0.363,-0.949 (inactive),0.0742 (inactive),-0.498 (inactive),-1.16 (inactive),0.161 (inactive),0.474 (inactive),-0.596 (inactive),-0.171,-0.318
